Data on 40 sequences can be found in publication PMC11006913.

PROP1, sequence (O75360 56-141 R99H): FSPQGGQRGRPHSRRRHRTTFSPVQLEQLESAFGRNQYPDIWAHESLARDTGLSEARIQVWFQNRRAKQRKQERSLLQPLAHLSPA

The assay has as its target PROP1 (Homo sapiens, UniProt O75360 56-141, R99H). The experiment in a line: PBM; 200 nM protein, PBS. Particulars: dsDNA, one strand shown.
Take AATATGAA: the binding signal was 8.01 upbm affinity estimate (log intensity, higher = more binding, comparable within an allelic series).
For AGGCCAGG, the binding signal is 6.97 upbm affinity estimate (log intensity, higher = more binding, comparable within an allelic series).
For GGCATGAC the value was 6.75 upbm affinity estimate (log intensity, higher = more binding, comparable within an allelic series); for AAAAATTT, 7.95 upbm affinity estimate (log intensity, higher = more binding, comparable within an allelic series); for AATCTATA, 8.14 upbm affinity estimate (log intensity, higher = more binding, comparable within an allelic series).
Consider CCCGGGAA, for which the binding signal was 6.79 upbm affinity estimate (log intensity, higher = more binding, comparable within an allelic series).
In the case of GCGGACGC, the binding signal was 6.66 upbm affinity estimate (log intensity, higher = more binding, comparable within an allelic series).
Take GGGTCGGA: the binding signal was 6.78 upbm affinity estimate (log intensity, higher = more binding, comparable within an allelic series).
Consider CCGACCGG, for which the binding signal is 6.6 upbm affinity estimate (log intensity, higher = more binding, comparable within an allelic series).
For AGGCTCCG the value was 6.73 upbm affinity estimate (log intensity, higher = more binding, comparable within an allelic series); for AGAGCCGG, 6.67 upbm affinity estimate (log intensity, higher = more binding, comparable within an allelic series); for CGCGTCCC, 6.77 upbm affinity estimate (log intensity, higher = more binding, comparable within an allelic series).
For GCTAGACC the value was 6.75 upbm affinity estimate (log intensity, higher = more binding, comparable within an allelic series); for GCCATGGC, 6.8 upbm affinity estimate (log intensity, higher = more binding, comparable within an allelic series).
As to AGTCTGCG, the binding signal was 6.73 upbm affinity estimate (log intensity, higher = more binding, comparable within an allelic series).
With AGTAAATA, the binding signal was 8.48 upbm affinity estimate (log intensity, higher = more binding, comparable within an allelic series).
For GCAAATAA the value was 8.48 upbm affinity estimate (log intensity, higher = more binding, comparable within an allelic series).
As for GGCCACCA, the binding signal is 6.82 upbm affinity estimate (log intensity, higher = more binding, comparable within an allelic series).
On to CGATGCCC, for which the binding signal is 6.86 upbm affinity estimate (log intensity, higher = more binding, comparable within an allelic series).
For GACAGGGC the value was 6.63 upbm affinity estimate (log intensity, higher = more binding, comparable within an allelic series); for GCCTGCGA, 6.64 upbm affinity estimate (log intensity, higher = more binding, comparable within an allelic series); for AGCTCCCG, 6.63 upbm affinity estimate (log intensity, higher = more binding, comparable within an allelic series).
Then AATTCAAC, with 7.78 upbm affinity estimate (log intensity, higher = more binding, comparable within an allelic series).
With ATGCCAGC, the binding signal was 6.77 upbm affinity estimate (log intensity, higher = more binding, comparable within an allelic series).
For CCAGGGTC the value was 6.85 upbm affinity estimate (log intensity, higher = more binding, comparable within an allelic series); for GCTCGGAC, 6.66 upbm affinity estimate (log intensity, higher = more binding, comparable within an allelic series); for CCTGTTAG, 8.15 upbm affinity estimate (log intensity, higher = more binding, comparable within an allelic series).
Then AGCCTGGC, with 6.87 upbm affinity estimate (log intensity, higher = more binding, comparable within an allelic series); and GTCAGGAC, with 6.96 upbm affinity estimate (log intensity, higher = more binding, comparable within an allelic series).
As to CGCGGTCC, the binding signal is 6.82 upbm affinity estimate (log intensity, higher = more binding, comparable within an allelic series).
For AGGACACC the value was 6.77 upbm affinity estimate (log intensity, higher = more binding, comparable within an allelic series); for ATTATGGG, 8.87 upbm affinity estimate (log intensity, higher = more binding, comparable within an allelic series).
Then ACCGAGAG, with 6.74 upbm affinity estimate (log intensity, higher = more binding, comparable within an allelic series).
In the case of AAGGGAGT, the binding signal was 6.7 upbm affinity estimate (log intensity, higher = more binding, comparable within an allelic series).
Then CCCGCGCA, with 6.9 upbm affinity estimate (log intensity, higher = more binding, comparable within an allelic series); and GGTGCACC, with 6.58 upbm affinity estimate (log intensity, higher = more binding, comparable within an allelic series); and GACATTAC, with 7.84 upbm affinity estimate (log intensity, higher = more binding, comparable within an allelic series).
Then CGCGAACC, with 6.67 upbm affinity estimate (log intensity, higher = more binding, comparable within an allelic series).
For GGAGCAGA the value was 6.89 upbm affinity estimate (log intensity, higher = more binding, comparable within an allelic series); for AGGGCCGC, 6.82 upbm affinity estimate (log intensity, higher = more binding, comparable within an allelic series).
